Laboratory results from PubChem BioAssay.
Values without a mark were called inactive.

Test: cell viability in Huh7 cells, primary screen, cytotoxicity control for HCV replication inhibitor project, CellTiter-Glo luminescence, basal, 48 h (AID 1143);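 further: Huh7 hepatoma cells carrying a hepatitis C replication reporter with no stimulus; test concentration not given here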
Settings: Huh7 HCV replicon, higher = more signal, called active from +8 up or from −8 down

Structure (SMILES)	z-score
CCOC(=O)C[C@H]1[C@H](OC(=O)Cc2ccc3c(c2)OCO3)[C@@H](NC(=O)c2ccc3ccccc3n2)c2cc(OCCCO)ccc2N1C(=O)Cc1ccc(OC)cc1	-1.01
O=C(NC1CC1)[C@@H]1c2ccccc2C(=O)N(Cc2cc(C(F)(F)F)cc(C(F)(F)F)c2)[C@H]1c1ccc(CO)cc1	-4.67
C=C(/C(=C/C[C@@H](OC(C)=O)c1cccc(OCCO)c1)c1cnc2ccccc2c1)C(C)C	-1.69
O=C1C2C=CC(C(O)c3cccs3)N(Nc3ccc([N+](=O)[O-])cc3)C2C(=O)N1c1ccccc1 (configuration not stated)	0.0886
C[N+](C)(C)CCCC[C@@H]1NC(=O)[C@H]2C[C@@H](C(=O)NCCCCCNC(=O)CS)[C@@H](c3cccc(OCCO)c3)N2C1=O	-0.907
COCCOC(=O)N1C(=O)[C@@]2(c3cc(C#CCC(C(=O)OC)C(=O)OC)ccc31)[C@H](c1ccc(O)cc1)N1[C@H](c3ccccc3)[C@H](c3ccccc3)OC(=O)[C@H]1[C@@H]2C(=O)Nc1nc2ccccc2s1	-1.48
COC(=O)[C@@]1(Cc2ccc(OC)cc2)[C@H]2c3cc(C(=O)N4CCCC4)n(Cc4c(CO)[nH]cc(C)c4=O)c3C[C@H]2CN1C(=O)c1ccccc1	-1.1
O=C1C[C@]2(c3ccc([N+](=O)[O-])cc3)C(=O)N(C3CC3)c3cc(CO)ccc3[C@H]2N1C1CCCCC1	1.09
C=C(COC)/C(=C/C[C@@H](OC(C)=O)c1ccccc1OCCO)c1cnc2ccccc2c1	-2.52
COCCOC(=O)N1C(=O)[C@@]2(c3cc(C#CC4(O)CCCCCC4)ccc31)[C@H](c1ccc(O)cc1)N1[C@H](c3ccccc3)[C@H](c3ccccc3)OC(=O)[C@H]1[C@@H]2C(=O)N1CCCCCCC1	-0.844
C=CCOC(=O)[C@@H]1[C@H]2C(=O)O[C@H](c3ccccc3)[C@H](c3ccccc3)N2[C@H](c2ccc(OCCOC(=O)[C@H]3C[C@H]4C(=O)N[C@@H](CCCCN(C)C)C(=O)N4[C@H]3c3ccc(O)cc3)cc2)[C@@]12C(=O)Nc1ccc(I)cc12	-1.29
COC(=O)C[C@H]1O[C@@]2(C[C@@H]1[Si](C)(C)C)C(=O)N(C)c1ccccc12	-1.43
C=CCC(OC(C)=O)[C@@H]1[C@@H](N(Cc2cc3ccccc3o2)C(=O)c2cccc3ccccc23)c2cc(OCCCO)ccc2N1C(=O)c1ccc2ccccc2n1 (some centres not stated)	-1.35
COC(=O)[C@@]1(Cc2ccc(OC)cc2)[C@H]2c3cc(C(=O)N4CCCC4)n(CCn4cc([N+](=O)[O-])nc4C)c3C[C@H]2CN1C(=O)c1ccccc1	-0.798
CCCCCC1=C2CNC(CC(C)C)(C(=O)OC)C=C2C(C)C1=O (configuration not stated)	-0.575
O=C1C=C(c2ccccc2)C(=O)C2=C1CC([C@H]1Oc3ccccc3S(=O)(=O)N3CCC[C@@H]13)=CC2	-6.3
COCCOC(=O)N1C(=O)[C@@]2(c3cc(C#CCC(C(=O)OC)C(=O)OC)ccc31)[C@H](C(=O)Nc1nc3ccccc3s1)[C@H]1C(=O)O[C@H](c3ccccc3)[C@H](c3ccccc3)N1[C@@H]2c1ccc(O)cc1	-0.869
C=CCC(OC(C)=O)[C@@H]1[C@@H](N(Cc2ccc(-c3cccc(C(F)(F)F)c3)o2)C(=O)c2ccc(-c3ccccc3)cc2)c2cc(OCCCO)ccc2N1C(=O)c1ccc2ccccc2c1 (some centres not stated)	-0.87
Cc1ccc(S[C@]2(C(=O)NCCCN(C)C)CC(=O)N(Cc3ccccc3C(F)(F)F)[C@@H]2c2ccc(CO)cc2I)cc1	-1.13
CN(C)CCCC[C@@H]1NC(=O)[C@H]2C[C@@H](C(=O)O)[C@@H](c3ccc(O)cc3)N2C1=O	-2.41
COCCOC(=O)N1C(=O)[C@@]2(c3cc(C#CCCO)ccc31)[C@H](c1ccc(OCCO)cc1)N1[C@H](c3ccccc3)[C@H](c3ccccc3)OC(=O)[C@H]1[C@@H]2C(=O)N1CCCCCCC1	-1.31
CCN(CC)c1ccc(N2CC=CC34O[C@@H]5C=CCCOC(=O)C5[C@H]3C(=O)N(C(C)CO)[C@@H]4C2=O)cc1 (some centres not stated)	0.0396
CC(C)=CCCC(C)=CC(O)C1C=CC2C(=O)NC(=O)C2N1Nc1ccc(Cl)cc1Cl (configuration not stated)	-1.64
COC(=O)[C@@]1(Cc2ccc(F)cc2)[C@H]2c3cc(C(=O)N(C)C)n(CCc4ccc(O)c(O)c4)c3C[C@H]2CN1C(=O)c1ccccc1	0.395
N#Cc1ccc(-c2cccc(=O)o2)cc1	0.454
COC(=O)[C@@]1(Cc2ccccc2)[C@H]2c3cc(C(=O)N(C)C)n(CCO)c3C[C@H]2CN1C(=O)c1ccccc1	0.254
C=CCOC(=O)[C@H]1[C@@H]2C(=O)O[C@@H](c3ccccc3)[C@@H](c3ccccc3)N2[C@@H](c2ccc(OCCOC(=O)[C@@H]3C[C@@H]4C(=O)N[C@@H](CCCC[N+](C)(C)C)C(=O)N4[C@@H]3c3ccc(O)cc3)cc2)[C@]12C(=O)Nc1ccc(I)cc12	-0.56
